# In PubChem BioAssay (Tox21):
# Values joined by “and” are separate entries in the source; they are usually repeats but may differ in a detail not shown here. Equal entries are not always repeated. Records with an inconclusive call do not appear. Where a call stands in place of a potency, no number is given. Some structures have more than one record in an assay (separate samples or runs), and their calls can disagree. Active and inactive are the calls of the source. Unless noted, the call rests on the fitted dose curve; in most records, active means well fitted curve in the direction sought with a large enough effect in the repeat runs; inconclusive means weak or mixed curves; inactive means no such curve, though single readings can be large; an effect the other way counts as inactive or inconclusive.
# Key:
# [1] = qHTS assay to identify small molecule antagonists of the estrogen related receptor (ERR) signaling pathway from Tox21 library - cell viability counter screen (AID 1224834); further: nearly all actives have a fitted effect of over 30% in size; further: potency means the concentration at half of the fitted maximal effect
# How it was run: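 After 17.5 h of compound exposure at 37 C, ERR cells are incubated with CellTiter-Fluor for 30 min and fluorescence intensity serves as the viability measure.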
# [2] = target: Luciferin 4-monooxygenase (Photinus pyralis) (UniProt P08659); experiment: qHTS assay to identify small molecule inhibitors of firefly luciferase (AID 1224835); further: series mostly up to about 120 µM; nearly all actives have a fitted effect of over 25% in size
# Sequence of Luciferin 4-monooxygenase (Photinus pyralis) (P08659 whole entry, looked up): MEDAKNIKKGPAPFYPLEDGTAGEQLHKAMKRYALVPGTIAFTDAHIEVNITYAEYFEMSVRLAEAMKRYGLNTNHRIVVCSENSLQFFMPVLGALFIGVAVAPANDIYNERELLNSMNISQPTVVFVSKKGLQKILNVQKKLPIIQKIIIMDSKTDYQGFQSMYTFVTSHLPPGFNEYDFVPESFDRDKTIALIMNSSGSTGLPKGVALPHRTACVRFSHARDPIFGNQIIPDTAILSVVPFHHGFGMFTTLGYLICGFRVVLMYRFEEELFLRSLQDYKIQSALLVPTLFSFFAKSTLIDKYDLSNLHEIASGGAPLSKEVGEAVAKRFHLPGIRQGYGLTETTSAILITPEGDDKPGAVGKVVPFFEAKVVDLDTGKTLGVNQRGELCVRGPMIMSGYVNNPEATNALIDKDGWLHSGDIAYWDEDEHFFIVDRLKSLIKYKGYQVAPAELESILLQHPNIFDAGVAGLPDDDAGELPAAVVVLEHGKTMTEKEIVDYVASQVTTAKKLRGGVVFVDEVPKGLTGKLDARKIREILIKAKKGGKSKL
# How it was run: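 Quantitative HTS format; KM concentrations of both substrates. Purified P. pyralis FLuc activity quantified from luminescence images.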
# [3] = qHTS assay to identify small molecule agonists of the constitutive androstane receptor (CAR) signaling pathway - cell viability counter screen (AID 1224836); further: nearly all actives have a fitted effect of over 45% in size; further: potency means the concentration at half of the fitted maximal effect
# How it was run: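 HepG2 cells stably carrying hCAR and a CYP2B6-2.2kb reporter were plated 4 h, then given compounds at 15 concentrations plus PK11195 (final 0.75 uM). After 23 h at 37 C, viability was read by CellTiter-Fluor fluorescence.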
# [4] = qHTS assay to identify small molecule antagonists of the constitutive androstane receptor (CAR) signaling pathway - cell viability counter screen (AID 1224837); further: nearly all actives have a fitted effect of over 45% in size; further: potency means the concentration at half of the fitted maximal effect
# How it was run: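 Counter screen run in HepG2-CYP2B6-hCAR cells: 4 hr settle, compound titration (15 concentrations) with 50 nM CITCO, 23 hr at 37 C/5% CO2, CellTiter-Fluor fluorescence.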
# [5] = target: Nuclear receptor subfamily 1 group I member 3 (Homo sapiens) (UniProt Q14994); experiment: qHTS assay to identify small molecule antagonists of the constitutive androstane receptor (CAR) signaling pathway (AID 1224838); further: nearly all actives have a fitted effect of over 40% in size; further: potency means the concentration at half of the fitted maximal effect
# Sequence of Nuclear receptor subfamily 1 group I member 3 (Homo sapiens) (Q14994 whole entry, looked up): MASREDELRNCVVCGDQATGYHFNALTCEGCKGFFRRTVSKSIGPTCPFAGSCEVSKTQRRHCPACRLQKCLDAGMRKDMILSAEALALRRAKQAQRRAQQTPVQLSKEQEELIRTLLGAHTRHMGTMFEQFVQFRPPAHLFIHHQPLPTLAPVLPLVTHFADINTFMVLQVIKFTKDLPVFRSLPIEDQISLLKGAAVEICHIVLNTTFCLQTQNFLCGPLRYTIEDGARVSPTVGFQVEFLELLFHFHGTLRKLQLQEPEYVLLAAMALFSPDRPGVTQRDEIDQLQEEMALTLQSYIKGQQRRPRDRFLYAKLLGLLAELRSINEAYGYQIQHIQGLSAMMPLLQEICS
# How it was run: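 Cell line: HepG2 double-stable for hCAR and CYP2B6-2.2kb reporter. Agonist: CITCO, 50 nM final. Compounds: 15 concentrations, 24 h, 37 C. Detection: ONE-Glo luminescence.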
# [6] = target: Nuclear receptor subfamily 1 group I member 3 (Homo sapiens) (UniProt Q14994); experiment: qHTS assay to identify small molecule agonists of the constitutive androstane receptor (CAR) signaling pathway (AID 1224839); further: nearly all actives have a fitted effect of over 15% in size; further: potency means the concentration at half of the fitted maximal effect
# How it was run: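 HepG2 cells stably expressing hCAR and a CYP2B6-2.2kb luciferase reporter were treated with compounds at 15 concentrations plus 0.75 uM PK11195 (final) for 24 h at 37 C; luminescence was read after ONE-Glo addition.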
# [7] = qHTS assay to identify small molecule antagonists of the estrogen related receptor signaling pathway with the pleiotropic PPARgamma coactivator (PGC) from Tox21 10K library - cell viability counter screen (AID 1224840; active means well fitted cell-killing curve with a large enough effect in the repeat runs, not every such curve was filed as active; further: nearly all actives have a fitted effect of over 40% in size; further: potency means the concentration at half of the fitted maximal effect)
# How it was run: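 Following seeding of 2,000 PGC/ERR cells/well and 6 hours' incubation, test compounds were delivered in DMSO. The plates then sat 17.5 hours at 37 C before a fluorogenic live-cell protease reagent (CellTiter-Fluor) was read after 30 min.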
# [8] = qHTS assay to identify small molecule antagonists of the estrogen related receptor signaling pathway with the pleiotropic PPARgamma coactivator (PGC) from Tox21 10K library (AID 1224841; call rule not given here; further: actives are mostly falling curves and most rising ones were filed inactive; nearly all actives have a fitted effect of over 50% in size; further: potency means the concentration at half of the fitted maximal effect)
# How it was run: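 qHTS antagonist format: PGC/ERR cells, 2k/well, compound in DMSO by pin transfer after 6 h attachment, 18 h treatment at 37 C, One-Glo luminescence read at 30 min.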
# [9] = qHTS assay to identify small molecule agonists of the estrogen related receptor signaling pathway with the pleiotropic PPARgamma coactivator (PGC) from Tox21 10K library (AID 1224842); further: nearly all actives have a fitted effect of over 15% in size; further: potency means the concentration at half of the fitted maximal effect
# How it was run: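 PGC/ERR reporter cells (NTP line) were seeded 2,000 per well, rested 6 h at 37 C/5% CO2, then pin-dosed with compounds in DMSO for 18 h at 37 C; luciferase read by One-Glo luminescence after 30 min at room temperature.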
# [10] = qHTS assay to identify small molecule agonists of the estrogen related receptor signaling pathway with the pleiotropic PPARgamma coactivator (PGC) (AID 1224823); further: potency means the concentration at half of the fitted maximal effect
# How it was run: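 PGC/ERR reporter cells were seeded, rested 6 h at 37 C/5% CO2, then exposed to compounds in DMSO by pin transfer for 18 h at 37 C. Luciferase activity was read as luminescence after One-Glo reagent and 30 min at room temperature.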
Structure (SMILES),Potency [1],Potency [2],Potency [3],Potency [4],Potency [5],Potency [6],Potency [7],Potency [8],Potency [9],Potency [10]
CCCCC(CC)COC(=O)/C=C/c1ccc(OC)cc1 (configuration not stated),inactive,inactive,inactive,inactive,inactive,inactive,inactive,inactive,inactive,
O=S(=O)(O)c1ccc2cc(O)ccc2c1,inactive,inactive,inactive,inactive,inactive,inactive,inactive,,,
Oc1ccc(/C=C/c2cc(O)cc(O)c2)cc1,21.9 µM (active) and 21.7 µM (active) and 26.6 µM (active),,inactive,inactive,inactive,19.5 µM (active) and 21.7 µM (active) and 29.8 µM (active),inactive,inactive,5.5 µM (active) and 4.86 µM (active) and 10.6 µM (active),11.4 µM (active)
CC(=O)NS(=O)(=O)c1ccc(N)cc1,inactive,inactive,inactive,inactive,inactive,inactive,inactive,,,
CC(O)C(=O)O (configuration not stated),inactive,inactive,inactive,inactive,inactive,inactive,inactive,,,
O=C1NC(=O)c2ccccc21,inactive,inactive,inactive,inactive,inactive,inactive,inactive,,,
C[C@]12C=CC(=O)C=C1CC[C@@H]1[C@@H]2[C@@H](O)C[C@@]2(C)[C@H]1CC[C@]2(O)C(=O)CO,inactive,inactive,inactive,inactive,inactive,inactive,inactive,,,
Cc1ccccc1C(OCCN(C)C)c1ccccc1 (configuration not stated),inactive,inactive,inactive,inactive,inactive,inactive,inactive,,inactive,inactive
CCCCOC(=O)CC(CC(=O)OCCCC)(OC(C)=O)C(=O)OCCCC,inactive,inactive,inactive,inactive,inactive,17.4 µM (active) and 27.3 µM (active),inactive,inactive and 24.6 µM (active),inactive,
O=C(O)c1[nH]n(-c2ccc(S(=O)(=O)O)cc2)c(=O)c1N=Nc1ccc(S(=O)(=O)O)cc1,26.6 µM (active) and 27.4 µM (active) and 28.6 µM (active),inactive,30.7 µM (active) and 45.4 µM (active),48.7 µM (active) and 28.6 µM (active),inactive,inactive,27.4 µM (active) and 45.4 µM (active),,,
C/C=C/c1ccc(OC)cc1,inactive,inactive,inactive,inactive,inactive,inactive,inactive,,,
C1N2CN3CN1CN(C2)C3,inactive,inactive,inactive,inactive,inactive,inactive,inactive,,,
O=c1ccc2ccccc2o1,inactive,inactive,inactive,inactive,inactive,inactive,inactive,,,
CC(O)CN(CCN(CC(C)O)CC(C)O)CC(C)O (configuration not stated),inactive,inactive,inactive,inactive,inactive,inactive,inactive,,,
O=C(O)CCCCCCCC(=O)O,inactive,inactive,inactive,inactive,inactive,inactive,inactive,,,
CCCCCCCCCCCCCCCC(=O)O,inactive,inactive,inactive,inactive,inactive,inactive,inactive,,,
CC(=O)Nc1nnc(S(N)(=O)=O)s1,inactive,inactive,inactive,inactive,inactive,inactive,inactive,,,
Cc1cc(=O)n(-c2ccccc2)n1C,inactive,inactive,inactive,inactive,inactive,inactive,inactive,inactive,inactive,

Structure (SMILES),Potency [1],Potency [2],Potency [3],Potency [4],Potency [5],Potency [6],Potency [7],Potency [8],Potency [9],Potency [10]
Cc1ccc(S(=O)(=O)NC(=O)NN2CCCCCC2)cc1,inactive,inactive,inactive,inactive,inactive,,inactive,inactive,inactive,inactive
CC1(C)[C@@H]2CC[C@@]1(C)C(=O)C2,inactive,inactive,inactive,inactive,inactive,inactive,inactive,inactive,inactive,
O=C1CN(/N=C/c2ccc([N+](=O)[O-])o2)C(=O)N1,30.5 µM (active) and 61.1 µM (active),inactive,27.2 µM (active) and 21.7 µM (active) and 13.3 µM (active),27.2 µM (active) and 21.7 µM (active) and 21.1 µM (active),inactive,inactive,54.3 µM (active),19.3 µM (active) and 24.3 µM (active) and 16.8 µM (active),inactive,
O=C(C1CCCCC1)N1CC(=O)N2CCc3ccccc3C2C1 (configuration not stated),,inactive,inactive,inactive,,inactive,inactive,inactive,inactive,inactive
CCC1(c2ccccc2)C(=O)NCNC1=O,inactive,inactive,inactive,inactive,inactive,inactive,inactive,,,
Cc1cc(=O)[nH]c(=S)[nH]1,inactive,inactive,inactive,inactive,inactive,inactive,inactive,,,
CC(C)(Oc1ccc(C2CC2(Cl)Cl)cc1)C(=O)O (configuration not stated),inactive,inactive,inactive,inactive,inactive,inactive,inactive,,,
NNC(=O)c1ccncc1,inactive,inactive,inactive,inactive,inactive,inactive,inactive,inactive,inactive,
NC(N)=NC(=O)c1nc(Cl)c(N)nc1N,inactive,inactive,inactive,inactive,61.5 µM (active) and 50.4 µM (active) and inactive,inactive,inactive,,,
CC(C)[C@@H]1CC[C@@H](C)C[C@H]1O,inactive,inactive,inactive,inactive,inactive,inactive,inactive,,,
NC(=O)c1cnccn1,inactive,inactive,inactive,inactive,inactive,inactive,inactive,inactive,inactive,inactive
Nc1ccc(C(=O)O)cc1,inactive,inactive,inactive,inactive,inactive,inactive,inactive,,,
COc1ccc2[nH]cc(CCNC(C)=O)c2c1,inactive,inactive,inactive,inactive,inactive,inactive,inactive,inactive,inactive,inactive
CCCCC1C(=O)N(c2ccccc2)N(c2ccccc2)C1=O,inactive,inactive,inactive,inactive,inactive,inactive,inactive,inactive,inactive,inactive
NC(=O)NC1NC(=O)NC1=O (configuration not stated),inactive,inactive,inactive,inactive,inactive,inactive,inactive,,,
O=C(O)CCC(=O)O,inactive,inactive,inactive,inactive,inactive,inactive,inactive,inactive,inactive,
Cc1noc(NS(=O)(=O)c2ccc(N)cc2)c1C,inactive,inactive,inactive,inactive,inactive,inactive,inactive,,,
NC(N)=O,inactive,inactive,inactive,inactive,inactive,inactive,inactive,,,
